In PubChem BioAssay (NCATS):
Several values for one entry are separate records, joined by “and”; a condition that tells them apart may be missing. Equal entries are not always repeated. Records with an inconclusive call do not appear. Activity calls are given as the source filed them. Unless noted, the call rests on the fitted dose curve; in most records, active means well fitted curve in the direction sought with a large enough effect; inconclusive means small, poorly fitted or top-dose-only effect, or another doubt; inactive means no such curve, though single readings can be large; an effect the other way counts as inactive or inconclusive.

Tests used:
[1] = Cell Viability - BJ (AID 421; calls by dose curve;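 further: potency means the concentration at half of the fitted maximal effect; cells exposed to compound for 40 hours at 37 °C before readout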); details: BJ fibroblast viability, qHTS
In short: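 Normal human BJ foreskin fibroblasts, 1500/well in complete medium, treated 40 hr at 37 °C. Cellular ATP by CellTiter-Glo luminescence; normalized to DMSO and 100 uM tamoxifen, AC50 from Hill fit.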

[2] = Cell Viability - HepG2 (AID 433; calls by dose curve;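 further: potency means the concentration at half of the fitted maximal effect; cells exposed to compound for 40 hours; potency for ATP loss meaning cytotoxicity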); details: qHTS
In short: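 ATP luminescence (CellTiter-Glo) after 40 h compound exposure, 37 °C, HepG2, 1500 cells/well, complete medium. Normalized: DMSO = basal, 100 uM tamoxifen = 100% inhibition. AC50 via standard Hill equation.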

[3] = Cellular Toxicity (caspase-3) MRC-5 (AID 659); details: MRC-5 cells, luminescence, normalized: DMSO 0%, 10 µM staurosporine 100%; series mostly up to 91.7 µM
In short: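 Luminescent Caspase-Glo 3/7 read-out (1 h, room temperature) after a 16 h, 37 °C compound exposure of MRC-5 lung fibroblasts at 1500 cells/well. Concentration-response AC50 from Hill equation; 0% DMSO, 100% 10 uM staurosporine.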

[4] = Cellular Toxicity (caspase-3) N2a (AID 665); details: N2a cells, luminescence, normalized: DMSO 0%, 10 µM staurosporine 100%; series mostly up to 92.2 µM;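 further: compound exposure lasted 16 h at 37 °C before readout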
In short: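 Caspase-3/7 activation, measured as increased luminescence from aminoluciferin release, is quantified in mouse N2a cells exposed to compounds for 16 h. Values are normalized to DMSO and 10 uM staurosporine, with AC50 derived by Hill modelling.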

[5] = Cellular Toxicity (caspase-3) Renal Proximal Tubule (AID 667); details: renal proximal tubule cells; series mostly up to 91.7 µM;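 further: cells exposed to compound for 16 hours at 37 °C before detection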
In short: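 Luminescent caspase 3/7 signal from peptide-aminoluciferin cleavage measures apoptosis in freshly isolated rat kidney proximal tubule cells after 16 h compound exposure. Concentration-response data are normalized to DMSO and 10 uM staurosporine, and AC50 values come from Hill equation fits.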

[6] = Cell Viability - LYMP2-001 (AID 921); details: LYMP2-001 lymphoblastoid cell viability; series mostly up to 92.2 µM;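 further: 0% = DMSO only and full inhibition = tetraoctylammonium bromide control wells; nearly all actives have a fitted effect of over 70% in size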
In short: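 CellTiter-Glo luminescence (intracellular ATP) after 24 hr compound exposure at 37 C, 2500 lymphoblastoid cells/well in complete medium. AC50 fitted with standard Hill equation; tetraoctylammonium bromide positive control.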

[7] = MultiTox-Fluor Cytotoxicity Assay - LYMP1-002 - Live Cells (AID 955); details: LYMP1-002 lymphoblastoid live-cell protease fluorescence viability; series mostly up to 46.1 µM; further: on the % scale 0 is the no-effect control and ±100 the full control effect
In short: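 Cells were seeded at 2500 per well and incubated 5 hr. Compounds were then added for 16 hr at 37 C, followed by MultiTox-Fluor reagent for 60 min at room temperature and fluorescence reading of viable-cell protease signal.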

[8] = MultiTox-Fluor Cytotoxicity Assay - LYMP1-003 - Live Cells (AID 962); details: LYMP1-003 lymphoblastoid cells, MultiTox-Fluor live-cell protease fluorescence; series mostly up to 92.2 µM;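 further: cells exposed to compound for 16 hours at 37 °C; 0% = DMSO only and full loss = 92 µM tetraoctylammonium bromide; cytotoxic hits lower the live-cell protease signal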
In short: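 Acute cytotoxicity is scored as a drop in live-cell protease activity in human lymphoblastoid LYMP1-003 cells after 16 hr compound exposure at 37 C. AC50 values come from Hill-equation modelling of concentration-response data.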

[9] = Cell Viability - LYMP1-003 - Assay at 24 hr (AID 963); details: LYMP1-003 lymphoblastoid cell viability; series mostly up to 92.2 µM;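 further: plate controls were DMSO only for no effect and tetraoctylammonium bromide positive control for full effect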
In short: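 Cytotoxicity is scored as a concentration-dependent fall in ATP-linked luciferase signal in human lymphoblastoid LYMP1-003 cells treated 24 hr at 37 C in complete culture medium.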

[10] = Cell Viability - LYMP1-003 - Assay at 40 hr (AID 964); details: LYMP1-003 lymphoblastoid viability; series mostly up to 92.2 µM; further: on the % scale 0 is the no-effect control and ±100 the full control effect; nearly all actives have a fitted effect of over 60% in size
In short: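 Luminescent ATP signal (CellTiter-Glo) served as the viability read-out after 40 hr compound treatment of human lymphoblastoid LYMP1-003 cells at 37 C. Decreases in ATP were fitted with the Hill equation to give AC50.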

[11] = Cell Viability - LYMP2-017 (AID 972); details: LYMP2-017 lymphoblastoid cell viability; series mostly up to 92.2 µM; further: on the % scale 0 is the no-effect control and ±100 the full control effect; nearly all actives have a fitted effect of over 55% in size
In short: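 Cytotoxicity is scored as a concentration-dependent drop in cellular ATP in a human lymphoblastoid line after 24 hr treatment at 37 C. Values are AC50s from Hill-equation modelling.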

[12] = Cell Viability - LYMP2-021 (AID 974); details: LYMP2-021 lymphoblastoid cells viability; series mostly up to 92.2 µM;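 further: compound exposure lasts 24 hours at 37 °C; on the % scale 0 is the no-effect control and ±100 the full control effect; nearly all actives have a fitted effect of over 55% in size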
In short: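 Loss of cellular ATP, measured with a luciferase-based CellTiter-Glo readout, serves as the toxicity signal in human lymphoblastoid cells treated for 24 hours at 37 C. Potency is reported as AC50 from a standard Hill model.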

[13] = Cell Viability - LYMP2-025 (AID 976); details: LYMP2-025 lymphoblastoid cell viability; series mostly up to 92.2 µM;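 further: plate controls were DMSO only for no effect and tetraoctylammonium bromide control for full effect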
In short: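 Acute cytotoxicity is scored as a concentration-dependent fall in intracellular ATP, measured by luciferase luminescence, in human lymphoblastoid LYMP2-025 cells exposed to compound for 24 hours at 37 C. AC50 values come from standard Hill fits.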

[14] = Cell Viability - LYMP2-006 (AID 978); details: LYMP2-006 lymphoblastoid cell viability, qHTS; series mostly up to 92.2 µM; further: on the % scale 0 is the no-effect control and ±100 the full control effect; nearly all actives have a fitted effect of over 60% in size
In short: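 qHTS, 1536-well; 2500 cells/well, 5 hr 37 C; cpd 24 hr 37 C; CellTiter-Glo 30 min RT; luminescence. Tetraoctylammonium bromide pos. ctrl. AC50 via Hill eqn.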

[15] = Cell Viability - LYMP2-007 (AID 979); details: LYMP2-007 lymphoblastoid cell viability; series mostly up to 92.2 µM;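 further: cells exposed to compound for 24 h before reading; 0% = DMSO only and the negative end = 92 µM tetraoctylammonium bromide; nearly all actives have a fitted effect of over 60% in size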
In short: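 Cells are seeded at 2500 per well and rested 5 hr. Compounds are then added over a concentration series for 24 hr at 37 C. CellTiter-Glo is added for 30 min at room temperature before luminescence reading.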

[16] = Cell Viability - LYMP2-014 (AID 983); details: LYMP2-014 lymphoblastoid cells, viability qHTS; series mostly up to 92.2 µM;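 further: plate controls were DMSO only for no effect and 92 µM tetraoctylammonium bromide for full effect; nearly all actives have a fitted effect of over 50% in size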
In short: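 Cells are plated at 2500/well and left 5 hr at 37 C. Compounds are added across a concentration range and incubated 24 hr at 37 C in complete medium. CellTiter-Glo is added, and luminescence is read after 30 min at room temperature.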

[17] = Cell Viability - LYMP2-016 (AID 984); details: LYMP2-016 lymphoblastoid cell viability, qHTS; series mostly up to 92.2 µM; further: on the % scale 0 is the no-effect control and ±100 the full control effect; nearly all actives have a fitted effect of over 55% in size
In short: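 qHTS, 1536-well: 2500 LYMP2-016 cells/well, 5 hr 37 C, compound added, 24 hr 37 C, CellTiter-Glo 30 min RT, luminescence. Tetraoctylammonium bromide positive control. AC50 via Hill fit.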

[18] = qHTS Assay for Identification of Small Molecule Inducers of Hypoxia Response (AID 2120; active means well fitted curve in the direction sought with a large enough effect in the signal ratio, with a control signal flat, not every such curve was filed as active; the % refers to the signal ratio; further: 0% is about no effect); details: hypoxia response reporter cells, beta-lactamase ratio readout; series mostly up to 104 µM
In short: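 Cell-based qHTS for reporter induction: hypoxia response element controlled beta-lactamase in ME-180 cells. Compounds incubated 17 h at 37 degrees C; activity from blue/green (460/530 nm) ratio, inducers ranked by AC50.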

[19] = qHTS assay for small molecule agonists of the antioxidant response element (ARE) signaling pathway measured by Nrf2-dependant transcriptional activity - cell viability counter screen (AID 720653; active means well fitted curve in the direction sought with a large enough effect in the repeat runs; an effect the other way counts as inactive or inconclusive; further: on the % scale 0 is the no-effect control and ±100 the full control effect); details: ARE-bla HepG2 viability, CellTiter-Glo ATP luminescence, 16 h; hits give low values
In short: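 Cytotoxicity counter screen: intracellular ATP quantified by CellTiter-Glo luminescence in the same ARE-bla HepG2 plates, after 16 h compound exposure and a 2 h beta-lactamase substrate step.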

[20] = qHTS assay for cell viability of HEK293 cells (AID 743288); details: ATP luminescence (CellTiter-Glo), 18 h, hits give low values; further: on the % scale 0 is the no-effect control and ±100 the full control effect; nearly all actives have a fitted effect of over 50% in size
In short: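 ATP luminescence (CellTiter-Glo) reports metabolically competent cell number after parental HEK293 cells, 2,000/well, were treated with DMSO-dissolved compounds for 18 h at 37 C; reagent incubation 30 min, room temperature.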

Nc1c(Cl)cc([N+](=O)[O-])cc1Cl
inactive: Potency [1] > 92 µM | Potency [2] > 92 µM | outcome [3] | outcome [4] | outcome [5] | Potency [6] | outcome [7] | outcome [8] | outcome [9] | Potency [10] | Potency [11] | Potency [12] | Potency [13] | Potency [14] | Potency [15] | Potency [16] | Potency [17] | Potency [18] | max response [19] 8.8% and -9.21% | max response [20] 7.25% and -11.8%

Oc1cc(Cl)ccc1Cl
inactive: Potency [1] > 92 µM | Potency [2] > 92 µM | outcome [3] | outcome [4] | outcome [5] | Potency [6] | outcome [7] | outcome [8] | outcome [9] | Potency [10] | Potency [11] | Potency [12] | Potency [13] | Potency [14] | Potency [15] | Potency [16] | Potency [17] | Potency [18] | max response [19] 14.5% and -2.04% | max response [20] 5.28% and -9.5%

CN=C=O
inactive: Potency [1] > 92 µM | Potency [2] > 92 µM | outcome [3] | outcome [4] | outcome [5] | Potency [6] | outcome [7] | outcome [8] | outcome [9] | Potency [10] | Potency [11] | Potency [12] | Potency [13] | Potency [14] | Potency [15] | Potency [16] | Potency [17] | Potency [18] | max response [19] -4.34% | max response [20] 3.09%

CCCCC(=O)Cl
inactive: Potency [1] > 92 µM | Potency [2] > 92 µM | outcome [3] | outcome [4] | outcome [5] | Potency [6] | outcome [7] | outcome [8] | outcome [9] | Potency [10] | Potency [11] | Potency [12] | Potency [13] | Potency [14] | Potency [15] | Potency [16] | Potency [17] | Potency [18] | max response [19] 2.67% | max response [20] 5.94%

Nc1ccc(Oc2ccc(N)cc2)cc1
inactive: Potency [1] > 92 µM | Potency [2] > 92 µM | outcome [3] | outcome [4] | outcome [5] | Potency [6] | outcome [7] | outcome [8] | outcome [9] | Potency [10] | Potency [11] | Potency [12] | Potency [13] | Potency [14] | Potency [15] | Potency [16] | Potency [17] | Potency [18] | max response [19] -2.21% and -13% | max response [20] -1.7% and -3.88%

CCCCCc1cc(O)cc(O)c1
inactive: Potency [1] > 92 µM | Potency [2] > 92 µM | outcome [3] | outcome [4] | outcome [5] | Potency [6] | outcome [7] | outcome [8] | outcome [9] | Potency [10] | Potency [11] | Potency [12] | Potency [13] | Potency [14] | Potency [15] | Potency [16] | Potency [17] | Potency [18] | max response [19] 8.35% | max response [20] -5.2%

CC(C)CC(C)N (stereo not given)
inactive: Potency [1] > 92 µM | Potency [2] > 92 µM | outcome [3] | outcome [4] | outcome [5] | Potency [6] | outcome [7] | outcome [8] | outcome [9] | Potency [10] | Potency [11] | Potency [12] | Potency [13] | Potency [14] | Potency [15] | Potency [16] | Potency [17] | Potency [18] | max response [19] 0.53% | max response [20] 1.65%

FC(Cl)(Cl)Cl
inactive: Potency [1] > 92 µM | Potency [2] > 92 µM | outcome [3] | outcome [4] | outcome [5] | Potency [6] | outcome [7] | outcome [8] | outcome [9] | Potency [10] | Potency [11] | Potency [12] | Potency [13] | Potency [14] | Potency [15] | Potency [16] | Potency [17] | Potency [18] | max response [19] -4.09% | max response [20] -1.1%

N#CC(O)c1ccccc1 (stereo not given)
inactive: Potency [1] > 92 µM | Potency [2] > 92 µM | outcome [3] | outcome [4] | outcome [5] | Potency [6] | outcome [7] | outcome [8] | outcome [9] | Potency [10] | Potency [11] | Potency [12] | Potency [13] | Potency [14] | Potency [15] | Potency [16] | Potency [17] | Potency [18] | max response [19] 12.9% | max response [20] 2.16%

CN(C)C(=O)Nc1cccc(C(F)(F)F)c1
inactive: Potency [1] > 92 µM | Potency [2] > 92 µM | outcome [3] | outcome [4] | outcome [5] | Potency [6] | outcome [7] | outcome [8] | outcome [9] | Potency [10] | Potency [11] | Potency [12] | Potency [13] | Potency [14] | Potency [15] | Potency [16] | Potency [17] | Potency [18] | max response [19] -4.03% and 2.07% | max response [20] 3% and -3.2%

OCCOCCO
inactive: Potency [1] > 92 µM | Potency [2] > 92 µM | outcome [3] | outcome [4] | outcome [5] | Potency [6] | outcome [7] | outcome [8] | outcome [9] | Potency [10] | Potency [11] | Potency [12] | Potency [13] | Potency [14] | Potency [15] | Potency [16] | Potency [17] | Potency [18] | max response [19] -0.406% | max response [20] 1.68%

C=C(Cl)CCl
inactive: Potency [1] > 92 µM | Potency [2] > 92 µM | outcome [3] | outcome [4] | outcome [5] | Potency [6] | outcome [7] | outcome [8] | outcome [9] | Potency [10] | Potency [11] | Potency [12] | Potency [13] | Potency [14] | Potency [15] | Potency [16] | Potency [17] | Potency [18] | max response [19] 19% | max response [20] -2.76%
